Shown are actives, neighbours in structure and some others; about 3.8% of the full set was active somewhere.
Hsp70 act: switches on Hsp70 transcription | HeLa Hsp70 promoter luciferase reporter, luminescence; scaled: vehicle 0, proteasome-inhibitor control 100% | AID 1203 | activation, % at 10 µM | actives 0.04% (n = 200,000);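 active = activation above the mean across all tested compounds plus 3 SD, cutoff set per campaign, cut at about 5.5% in these data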;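 note: 100% = MG132 at 30 µM as the positive control and 0% = DMSO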
HSF1 inhib: HSF1 inhibition; actives 0.77% (n = 300,000); NIH3T3-HGL HSE-luciferase, MG132-induced, luminescence 8 h; active compounds read low; activity change, negative = inhibition, % at 7.5 µM (by protocol);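 active = more than half of replicate wells show activity change below -50%, luminescence cut by over half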;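 note: luciferase reports HSF-1 transcriptional activity via heat shock element; 0% = median of DMSO wells and -100% = zero luminescence signal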
HSP90 inh: blocks HSP90-mediated luciferase refolding in reticulocyte lysate. Rabbit reticulocyte lysate, luciferase refolding luminescence, 3 h. AID 1789. actives 0.91% (n = 290,000). inhibition, % at 5.6 µM;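 active = inhibition above the screen-wide mean plus 3 SD, computed separately per campaign, cut at about 16% in these data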;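 note: 0% = DMSO wells and 100% = 60 µM geldanamycin wells; inhibitors lower the luminescence because luciferase stays unfolded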
NALP1 yeast inh: inhibitors of NALP1 inflammasome in yeast; actives 0.61% (n = 280,000); inhibition, % at 10 µM; S. cerevisiae NALP1/ASC/caspase-1 growth, X-gal OD620, 72 h; AID 2071; in the data active = inhibition mostly above about 24%, no sharp cut-off; inactive = mostly below about 32%
pCIP destab: compounds decreasing mouse p/CIP protein stability; F442A p/CIP-EGFP cells, EGFP fluorescence, 16 h; Q05BA5; decrease of EGFP signal, % at 10 µM; actives 0.01% (n = 290,000); AID 1984;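 active = EGFP signal decrease of at least 30% at 10 µM or well 3 SD below plate mean, unless failing retest; inactive = the rest, including hits failing retest or dose response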
HSF1 activator: increases HSF-1 driven luciferase reporter signal. NIH3T3-HGL HSF-1 luciferase reporter, MG132, 8 h; 100% = twice DMSO control signal. activation, % at 9 µM. actives 1.7% (n = 300,000);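 active = mean replicate activation of at least 50% with a set share of replicates each reaching 50%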;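 note: 0% = median of the neutral control wells and 100% = twice that signal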
Numbers without * were called inactive.

What do the screens show for `CC(=O)c1ccc(NC(=S)NCc2ccc(Cl)cc2Cl)cc1`?
Hsp70 act: -0.2; HSF1 inhib: -3.6; HSP90 inh: 0.6; NALP1 yeast inh: 0.5; pCIP destab: -6.7; HSF1 activator: -4.2

Results for C=C1CCC[C@]2(C)C[C@H]3OC(=O)C(CNCCN(CC)CC)[C@H]3CC12 (some centres not stated) ?
HSF1 inhib: 11.4; HSP90 inh: 7.1; NALP1 yeast inh: 9.1; pCIP destab: 1.9; HSF1 activator: 61.0*

What do the screens show for `COc1ccc(Cl)c(OC)c1C(=O)NC(=O)Nc1c(F)cc(F)cc1F`?
HSF1 inhib: -6.2; HSP90 inh: -0.3; pCIP destab: -2.8; HSF1 activator: -0.2

What do the screens show for `CC1CCN(c2ncnc3c2cnn3-c2ccccc2)CC1`?
Hsp70 act: 0.3; HSF1 inhib: 34.5; HSP90 inh: -2.5; NALP1 yeast inh: 19.8; pCIP destab: -12.2; HSF1 activator: 56.9*

Results for Nc1nnc(COc2ccc(Br)cc2Br)s1 ?
Hsp70 act: 0.1; HSF1 inhib: 45.8; HSP90 inh: -0.4; NALP1 yeast inh: 27.4; pCIP destab: -1.0; HSF1 activator: 92.2*

What do the screens show for `O=C(c1ccccn1)N(Cc1ccco1)C1(C(=O)NC2CCCC2)CCCCC1`?
Hsp70 act: -0.3; HSF1 inhib: 22.7; HSP90 inh: 3.5; NALP1 yeast inh: 25.7; pCIP destab: 1.1; HSF1 activator: 61.1*

What do the screens show for `COc1ccccc1NC(=O)CN1CCN(CC(=O)Nc2ccccc2Cl)CC1`?
HSF1 inhib: 156.7; HSP90 inh: -3.9; NALP1 yeast inh: -9.7; pCIP destab: -2.9; HSF1 activator: 242.6*

What do the screens show for `CC(OC(=O)CN1C(=O)c2ccccc2C1=O)C(=O)NC1CCCCC1C` (configuration not stated)?
HSF1 inhib: -74.9*; HSF1 activator: -80.4

What do the screens show for `CCOc1ccc(N2CC(=O)SC2=S)cc1`?
Hsp70 act: -0.1; HSF1 inhib: -3.4; HSP90 inh: -2.2; NALP1 yeast inh: 10.4; pCIP destab: -8.6; HSF1 activator: 4.4

What do the screens show for `CCOC(=O)N1CCN(C(=O)c2ccc3oc(CCCc4ccccc4)nc3c2)CC1`?
HSF1 inhib: 23.0; HSP90 inh: -1.3; NALP1 yeast inh: 12.4; pCIP destab: -13.8; HSF1 activator: 61.3*

How did O=C(NCc1ccccn1)c1cc(-c2ccc(-c3ccccc3)cc2)nc2ccccc12 do in these assays?
Hsp70 act: -0.3; HSF1 inhib: 28.6; HSP90 inh: -0.2; NALP1 yeast inh: 26.3; pCIP destab: 0.7; HSF1 activator: 83.6*

Results for O=C(COC(=O)Cc1n[nH]c(=O)c2ccccc12)Nc1ccc(Cl)cc1F ?
Hsp70 act: -0.1; HSF1 inhib: -1.8; HSP90 inh: -1.8; NALP1 yeast inh: -8.9; pCIP destab: 5.6; HSF1 activator: -13.9

What do the screens show for `CC(C)N(C(=O)COC(=O)c1ccccc1C(=O)c1ccc(Cl)c([N+](=O)[O-])c1)C(C)C`?
Hsp70 act: -0.3; HSF1 inhib: 73.8; HSP90 inh: 1.2; NALP1 yeast inh: -5.6; pCIP destab: 3.2; HSF1 activator: 90.7*

What do the screens show for `O=C(N/N=C/C(Cl)=C\c1ccccc1)c1ccco1`?
HSF1 inhib: 31.9; HSP90 inh: -3.5; NALP1 yeast inh: 4.4; pCIP destab: -0.3; HSF1 activator: 46.2

How did O=c1oc(Cc2ccccc2)nc2ccccc12 do in these assays?
HSF1 inhib: 4.7; HSP90 inh: -2.7; NALP1 yeast inh: 30.7; pCIP destab: 5.6; HSF1 activator: 15.0

Results for COc1ccc(Nc2nnc(C)c(=O)[nH]2)c(OC)c1 ?
HSF1 inhib: -4.0; HSP90 inh: -2.0; pCIP destab: -5.2; HSF1 activator: -9.7

What do the screens show for `O=C1CCN(CCc2ccccc2)CCN1[C@H](COc1ccccc1)c1ccccc1`?
HSF1 inhib: 20.9; HSP90 inh: -2.4; NALP1 yeast inh: -1.4; pCIP destab: -13.2; HSF1 activator: 8.5

What do the screens show for `CCOC(=O)N1CCN(c2ncnc3c2cnn3-c2ccc(OC)cc2)CC1`?
Hsp70 act: -0.2; HSF1 inhib: -1.3; HSP90 inh: -4.6; NALP1 yeast inh: 12.9; pCIP destab: 5.4; HSF1 activator: 20.9

What do the screens show for `CC(C)Oc1ccc(N2C(=O)c3ccccc3C2=O)cc1`?
Hsp70 act: -0.2; HSF1 inhib: 8.1; HSP90 inh: 3.0; NALP1 yeast inh: -1.6; pCIP destab: -1.0; HSF1 activator: 58.0*

Results for CCOC(=O)C1=C(COC(=O)C2CC(=O)N(c3ccc(C)cc3)C2)NC(=O)NC1C (configuration not stated) ?
HSF1 inhib: -1.3; HSF1 activator: 18.6

What do the screens show for `Cc1sc2ncnc(NCC3(N4CCOCC4)CCCCC3)c2c1C`?
Hsp70 act: -0.1; HSF1 inhib: 11.8; HSP90 inh: -6.2; NALP1 yeast inh: 43.5*; pCIP destab: 4.2; HSF1 activator: 34.1

What do the screens show for `COc1ccc(-c2nc(-c3cccs3)c(-c3cccs3)[nH]2)cc1OC`?
Hsp70 act: 0.6; HSF1 inhib: 12.9; HSP90 inh: -0.4; NALP1 yeast inh: -13.8; pCIP destab: 3.6; HSF1 activator: 11.6

Results for C/C(=N\OC(=O)c1ccc(F)cc1)c1ccc(F)c(F)c1 ?
HSF1 inhib: 19.9; HSP90 inh: 4.5; pCIP destab: -2.6; HSF1 activator: 53.7*

How did COc1ccc([N+](=O)[O-])cc1NCc1ccccc1 do in these assays?
Hsp70 act: -0.3; HSF1 inhib: 6.9; HSP90 inh: -2.4; NALP1 yeast inh: 9.0; pCIP destab: -1.8; HSF1 activator: 26.0

Results for CCOC(=O)c1cc(-c2cccc([N+](=O)[O-])c2)n[nH]1 ?
Hsp70 act: -0.3; HSF1 inhib: -3.4; HSP90 inh: 3.5; NALP1 yeast inh: 30.0*; pCIP destab: -9.2; HSF1 activator: 12.5

How did COc1cccc(-c2nc(CS(=O)(=O)CC(=O)Nc3c(C)cccc3C)c(C)o2)c1 do in these assays?
Hsp70 act: 0.1; HSF1 inhib: 0.2; HSP90 inh: 71.7*; NALP1 yeast inh: 10.8; pCIP destab: -13.2; HSF1 activator: -15.0

Results for Cc1cc2nc(-c3ccc(SCC(=O)Nc4ccc(S(=O)(=O)NC5CC5)cc4)nc3)[nH]c2cc1C ?
Hsp70 act: -0.3; HSF1 inhib: 21.3; HSP90 inh: -2.5; NALP1 yeast inh: 24.7; pCIP destab: -4.0; HSF1 activator: 54.1*

What do the screens show for `CCCCCC(=O)Nc1nnn(CCC)n1`?
Hsp70 act: -0.1; HSF1 inhib: 2.1; HSP90 inh: -6.3; NALP1 yeast inh: 42.6*; pCIP destab: 17.6; HSF1 activator: -5.1

What do the screens show for `CN1CCN(CC(=O)Nc2ccc(OC(F)(F)F)cc2)CC1`?
HSF1 inhib: -0.9; HSP90 inh: -0.2; NALP1 yeast inh: 19.3; pCIP destab: 8.2; HSF1 activator: 28.0
